PubChem BioAssay (NCATS)
Results filed as inconclusive are left out. Entries that show only a call come without a potency. A number with no mark means an inactive call. Active and inactive are the calls of the source. Unless noted, calls follow the shape of the dose curve; as a rule, active = well fitted curve in the direction sought with a large enough effect; inconclusive = small, poorly fitted or top-dose-only effect, or another doubt; inactive = no such curve, though single readings can be large; an effect the other way counts as inactive or inconclusive.

Assays:
[1] = target: Aldehyde dehydrogenase, mitochondrial (Homo sapiens) (UniProt P05091); assay: qHTS for Inhibitors of the Aldehyde Dehydrogenase Family (ALDH2) Confirmatory screens (AID 2061303; active = well fitted inhibition curve with a large enough effect; title and protocol of this record describe different tests; also: nearly all actives have a fitted effect of over 45% in size; also: potency is read from the fitted curve at half-maximal effect)
[2] = qHTS for Inhibitors of the Aldehyde Dehydrogenase Family (ALDH1A2, ALDH1A3, ALDH2, ALDH3A1) (AID 2061307); also: nearly all actives have a fitted effect of over 50% in size; as to potency: test system not described further here; potency is read from the fitted curve at half-maximal effect
[3] = target: Retinaldehyde dehydrogenase 3 (Homo sapiens) (UniProt P47895); assay: qHTS for Inhibitors of the Aldehyde Dehydrogenase Family (ALDH1A3) Confirmatory screens (AID 2061311); also: nearly all actives have a fitted effect of over 60% in size; also: potency is read from the fitted curve at half-maximal effect
[4] = target: Retinaldehyde dehydrogenase 3 (Homo sapiens) (UniProt P47895); assay: qHTS for Inhibitors of the Aldehyde Dehydrogenase Family (ALDH1A3) Primary screen (AID 2061315)
[5] = target: Aldehyde dehydrogenase 1A1 (Homo sapiens) (UniProt P00352); assay: qHTS for Inhibitors of the Aldehyde Dehydrogenase Family (ALDH1A1) Confirmatory screens (AID 2061316); also: nearly all actives have a fitted effect of over 65% in size; also: potency is read from the fitted curve at half-maximal effect
[6] = target: Retinal dehydrogenase 2 (Homo sapiens) (UniProt O94788); assay: qHTS for Inhibitors of the Aldehyde Dehydrogenase Family (ALDH1A2) Confirmation screens (AID 2061314); also: nearly all actives have a fitted effect of over 65% in size; also: potency is read from the fitted curve at half-maximal effect
[7] = target: Aldehyde dehydrogenase, mitochondrial (Homo sapiens) (UniProt P05091); assay: qHTS for Inhibitors of the Aldehyde Dehydrogenase Family (ALDH2) Primary screen (AID 2061308); also: nearly all actives have a fitted effect of over 55% in size

Structure (SMILES) | Potency [1] | Potency [2] | Potency [3] | Potency [4] | Potency [5] | Potency [6] | Potency [7]
CC(C)(C)OC(=O)N1CCN(c2ccc(NCc3cccc(-c4ccc(C#N)cc4)n3)cc2)CC1 | 0.201 µM (active) | 0.142 µM (active) | inactive | inactive | 8.96 µM (active) | – | –
Cc1cc(-c2nnc3n2CCCCC3)c(C)n1-c1ccccn1 | inactive | inactive | 14.2 µM (active) | inactive | – | – | –
CC[C@H](CO)Nc1nc(Nc2cccc(-c3ccccn3)c2)c2ncn(C(C)C)c2n1 | inactive | inactive | inactive | inactive | – | – | –
CC(=O)/C=C1/C(=O)N(C)c2ccccc21 | inactive | inactive | – | – | 4 µM (active) | 14.2 µM (active) | –
N#Cc1cccc(NC(=S)N[C@H]2CO[C@H]3[C@@H]2OC[C@@H]3n2nnnc2Oc2cccc(N3CCOCC3)c2)c1 | inactive | 6.31 µM (active) | – | – | 10.2 µM (active) | inactive | –
COc1cc(N2C(=O)c3ccccc3C2=O)c2ncccc2c1 | inactive | inactive | – | – | inactive | – | –
Cc1cc(-c2nnc3n2CCCCC3)c(C)n1-c1cccc(C#N)c1 | inactive | inactive | – | inactive | – | inactive | –
O=C(Nc1ccc(Cl)c(Cl)c1)Nc1cccc(-c2ccncc2)n1 | inactive | inactive | – | inactive | inactive | inactive | –
N#Cc1cccc(N2CCN(Cc3ccc(F)c(Cl)c3F)CC2)n1 | 15.8 µM (active) | 4.58 µM (active) | – | – | 14.5 µM (active) | – | –
Cc1ccc(OCCn2c(CCNC(=O)c3ccc(N)cc3)nc3ccccc32)cc1 | 10.1 µM (active) | 0.896 µM (active) | – | inactive | 3.18 µM (active) | 7.98 µM (active) | –
O=C(Cn1nc(-c2ccc(F)cc2)ccc1=O)NCCc1ccccc1 | inactive | inactive | – | inactive | inactive | – | –
O=Cc1ccc(-c2ccc3ncnc(NCc4cccs4)c3c2)o1 | 11.3 µM (active) | inactive | – | inactive | – | inactive | –
O=c1c2ccccc2nc2sc(Nc3ccc(Sc4ccccc4)cc3)nn12 | inactive | 12.6 µM (active) | – | inactive | – | 4 µM (active) | –
O=C1CCCC2=C1C(c1ccccc1Cl)N=C(c1ccccn1)N2 (centres undefined) | inactive | inactive | – | inactive | – | – | –
COc1ccc(C2N(Cc3ccccc3)C(=O)c3ccccc3N2C)cc1COc1ccc(NC(C)=O)cc1 (centres undefined) | inactive | 10.1 µM (active) | – | inactive | – | – | –
O=c1[nH]c2ccc(NCc3ccc(-c4ccccc4F)o3)cc2[nH]1 | 0.576 µM (active) | 4.47 µM (active) | – | – | – | inactive | –
COc1ccc(NC(=O)O[C@@H]2CO[C@H]3[C@@H]2OC[C@@H]3n2nnnc2SCc2ccco2)cc1 | inactive | 12.9 µM (active) | – | – | 10.2 µM (active) | – | –
COc1cc(Nc2nc(-c3ccncc3)nc3ccccc23)ccc1N1CCN(C)CC1 | inactive | – | – | – | – | – | inactive
N#Cc1ccc(-c2ccc(CNc3ccc(N4CCN5CCCCC5C4)cc3)o2)cc1 (centres undefined) | 0.0252 µM (active) | 0.449 µM (active) | – | inactive | 8.96 µM (active) | inactive | –
COc1cc(NC(=S)N2CCN(c3cccc(C(F)(F)F)c3)CC2)nc2ccccc12 | 25.1 µM (active) | inactive | – | inactive | – | 7.94 µM (active) | –
CCOc1ccc(NC(=O)CSc2nc3ccccc3nc2N2CCOCC2)cc1 | inactive | inactive | – | – | inactive | – | –
COc1ccc(CC(=O)Nc2c(C(=O)N3CCN(c4ccccc4)CC3)oc3ccccc23)cc1OC | inactive | inactive | – | – | – | inactive | –
CCc1ccc(-n2c(=O)c3cccnc3n2CC(=O)Nc2cc(F)ccc2F)cc1 | inactive | inactive | – | – | – | inactive | –
O=C(O)c1ccc(-n2cccc2/C=C2\SC(=O)N(Cc3cccc(Cl)c3)C2=O)cc1 | 11.3 µM (active) | 1.79 µM (active) | – | inactive | 7.98 µM (active) | – | –
CCOc1ccc(-c2cc(C(=O)NCCc3ccc(C)cc3)c3ccccc3n2)cc1 | inactive | inactive | – | – | inactive | inactive | –
Cc1cc(-c2nnc3n2CCCCC3)c(C)n1-c1ccc(Br)cc1 | inactive | inactive | – | inactive | 12.7 µM (active) | – | –
Cc1ccc(OCCn2c(CCNC(=O)c3ccc([N+](=O)[O-])cc3)nc3ccccc32)cc1 | 22.5 µM (active) | inactive | – | inactive | 17.9 µM (active) | inactive | –
CC(C)(C)OC(=O)N1CCN(c2ccc(NCc3cnc(-c4ccc(C#N)cc4)s3)cc2)CC1 | 1.79 µM (active) | 2.83 µM (active) | – | inactive | 11.3 µM (active) | inactive | –
CCc1nc2nc(C)cc(Nc3ccc(Br)cc3F)n2n1 | inactive | inactive | – | – | inactive | inactive | –
CC(=O)c1ccc(N2CCN(C(=O)Nc3ccc(C(C)C)cc3)CC2)cc1 | inactive | inactive | – | – | 3.24 µM (active) | – | –
